# The supplement of paper PMC6555819
# Assays:
# Experiment in all cases: PBM binding z-score (relative to random genomic background probes); higher = stronger binding; sequences stand for … in GC…GCGATTGACAGCGTAGAATGAAGG
# [1] = tested on: PPARg:RXRa DBDmut IVT, anti-RXR (DBD mutation: RXRa K156A/R161A, NR concentration 270 nM, RXRa partner concentration 90 nM)
# Method in brief: (§1)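 Scanned fluorescence from custom Agilent 4×180K protein-binding microarrays was regression-normalized. Binding z-scores use random background probes as reference. Ligand-free nuclear receptor dimers were incubated on the arrays for 1 h and detected with antibodies against each partner (one per run).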
# [2] = tested on: PPARg:RXRa IVT, anti-PPARg (NR concentration 270 nM, RXRa partner concentration 90 nM)
# Method in brief: as §1
# [3] = tested on: PPARg DBDmut:RXRa IVT, anti-PPARg (DBD mutation: PPARg1 K132A/R137A, NR concentration 270 nM, RXRa partner concentration 90 nM)
# Method in brief: as §1
# [4] = tested on: PPARg DBDmut IVT, anti-PPARg (DBD mutation: PPARg1 K132A/R137A, NR concentration 270 nM)
# Method in brief: as §1
# [5] = tested on: PPARg homodimer (NR concentration 180 nM)
# Method in brief: as §1
# [6] = tested on: PXR:RXRa (NR concentration 270 nM, RXRa partner concentration 90 nM)
# Method in brief: as §1
# [7] = tested on: PXR homodimer (NR concentration 270 nM)
# Method in brief: as §1
# [8] = tested on: RARa:RXR (NR concentration 270 nM, RXRa partner concentration 90 nM)
# Method in brief: as §1
# [9] = tested on: RARa homodimer (NR concentration 270 nM)
# Method in brief: as §1
# [10] = tested on: RARb:RXRa (NR concentration 270 nM, RXRa partner concentration 90 nM)
# Method in brief: as §1
# [11] = tested on: RARb homodimer (NR concentration 270 nM)
# Method in brief: as §1
# [12] = tested on: RARg:RXRa (NR concentration 270 nM, RXRa partner concentration 90 nM)
# Method in brief: as §1
# [13] = tested on: RARg homodimer (NR concentration 270 nM)
# Method in brief: as §1
# [14] = tested on: RXRa DBDmut IVT, anti-RXR (DBD mutation: RXRa K156A/R161A, NR concentration 90 nM)
# Method in brief: as §1
# [15] = tested on: RXRa homodimer (NR concentration 180 nM)
# Method in brief: as §1
# [16] = tested on: THRa:RXRa (NR concentration 90 nM, RXRa partner concentration 90 nM)
# Method in brief: as §1
# [17] = tested on: THRa homodimer (NR concentration 90 nM)
# Method in brief: as §1
# [18] = tested on: VDR homodimer (NR concentration 270 nM)
# Method in brief: as §1
sequence,measurement,setting,value
AGAACGAGGGCACGCTGAGTTAATAGCAGAGTAG,PBM binding z-score,[1],4.13
same,PBM binding z-score,[2],3.9
same,PBM binding z-score,[3],-0.114
same,PBM binding z-score,[4],0.0711
same,PBM binding z-score,[5],0.0693
same,PBM binding z-score,[6],1.38
same,PBM binding z-score,[7],-0.237
same,PBM binding z-score,[8],0.718
same,PBM binding z-score,[9],-0.564
same,PBM binding z-score,[10],2.52
same,PBM binding z-score,[11],0.988
same,PBM binding z-score,[12],2.08
same,PBM binding z-score,[13],2.41
same,PBM binding z-score,[14],1.8
same,PBM binding z-score,[15],1.44
same,PBM binding z-score,[16],2.05
same,PBM binding z-score,[17],0.0156
same,PBM binding z-score,[18],1.08
CCTTACGGATCACTCCAGGTTATAGCATCGGAGT,PBM binding z-score,[1],0.299
same,PBM binding z-score,[2],0.0369
same,PBM binding z-score,[3],0.0149
same,PBM binding z-score,[4],0.787
same,PBM binding z-score,[5],1
same,PBM binding z-score,[6],0.823
same,PBM binding z-score,[7],0.761
same,PBM binding z-score,[8],0.748
same,PBM binding z-score,[9],1.26
same,PBM binding z-score,[10],0.105
same,PBM binding z-score,[11],0.563
same,PBM binding z-score,[12],0.297
same,PBM binding z-score,[13],0.583
same,PBM binding z-score,[14],0.552
same,PBM binding z-score,[15],0.224
same,PBM binding z-score,[16],3.06
same,PBM binding z-score,[17],0.842
same,PBM binding z-score,[18],0.677
ACTACAGGGTCACTAGGCCAGAGTAGGTACGAAT,PBM binding z-score,[1],3.3
same,PBM binding z-score,[2],5.46
same,PBM binding z-score,[3],1.45
same,PBM binding z-score,[4],0.752
same,PBM binding z-score,[5],2.24
same,PBM binding z-score,[6],2.67
same,PBM binding z-score,[7],0.0574
same,PBM binding z-score,[8],3.53
same,PBM binding z-score,[9],0.377
same,PBM binding z-score,[10],4.19
same,PBM binding z-score,[11],3.08
same,PBM binding z-score,[12],4.68
same,PBM binding z-score,[13],4.59
same,PBM binding z-score,[14],2.54
same,PBM binding z-score,[15],4.84
same,PBM binding z-score,[16],3.33
same,PBM binding z-score,[17],0.948
same,PBM binding z-score,[18],1.82
TCTTGTAGATCAGCAGGTGAAGAAAGCTGGCCAA,PBM binding z-score,[1],1.32
same,PBM binding z-score,[2],0.857
same,PBM binding z-score,[3],0.193
same,PBM binding z-score,[4],-0.252
same,PBM binding z-score,[5],-1.42
same,PBM binding z-score,[6],-0.182
same,PBM binding z-score,[7],-0.577
same,PBM binding z-score,[8],0.0618
same,PBM binding z-score,[9],-0.865
same,PBM binding z-score,[10],-0.138
same,PBM binding z-score,[11],-0.153
same,PBM binding z-score,[12],-0.237
same,PBM binding z-score,[13],-0.356
same,PBM binding z-score,[14],0.475
same,PBM binding z-score,[15],0.184
same,PBM binding z-score,[16],0.0556
same,PBM binding z-score,[17],-0.332
same,PBM binding z-score,[18],-0.766
GCTAGCAGGCCATTTGGGTCACGCAATGACGGGC,PBM binding z-score,[1],2.42
same,PBM binding z-score,[2],3.05
same,PBM binding z-score,[3],-0.368
same,PBM binding z-score,[4],-0.646
same,PBM binding z-score,[5],0.0821
same,PBM binding z-score,[6],1.13
same,PBM binding z-score,[7],-0.117
same,PBM binding z-score,[8],1.88
same,PBM binding z-score,[9],-0.356
same,PBM binding z-score,[10],1.91
same,PBM binding z-score,[11],2.27
same,PBM binding z-score,[12],1.79
same,PBM binding z-score,[13],1.75
same,PBM binding z-score,[14],-0.208
same,PBM binding z-score,[15],1.68
same,PBM binding z-score,[16],2.54
same,PBM binding z-score,[17],1.19
same,PBM binding z-score,[18],0.28
TCTTGTAGATCAATAGACGTTAAGAAAGTGCGCT,PBM binding z-score,[1],1.93
same,PBM binding z-score,[2],0.361
same,PBM binding z-score,[3],0.093
same,PBM binding z-score,[4],1.4
same,PBM binding z-score,[5],-0.0841
same,PBM binding z-score,[6],0.0599
same,PBM binding z-score,[7],-0.0185
same,PBM binding z-score,[8],0.0974
same,PBM binding z-score,[9],0.424
same,PBM binding z-score,[10],-0.173
same,PBM binding z-score,[11],-0.66
same,PBM binding z-score,[12],-0.0458
same,PBM binding z-score,[13],0.0391
same,PBM binding z-score,[14],0.88
same,PBM binding z-score,[15],-0.042
same,PBM binding z-score,[16],-0.347
same,PBM binding z-score,[17],-0.846
same,PBM binding z-score,[18],0.0604
TTACCAAGGTGAAGGGCGTTGATCCCTCTGTAGA,PBM binding z-score,[1],1.73
same,PBM binding z-score,[2],2.43
same,PBM binding z-score,[3],-0.0766
same,PBM binding z-score,[4],-0.0935
same,PBM binding z-score,[5],0.279
same,PBM binding z-score,[6],0.365
same,PBM binding z-score,[7],-0.351
same,PBM binding z-score,[8],0.762
same,PBM binding z-score,[9],-0.0384
same,PBM binding z-score,[10],1.64
same,PBM binding z-score,[11],0.953
same,PBM binding z-score,[12],0.413
same,PBM binding z-score,[13],0.407
same,PBM binding z-score,[14],-0.371
same,PBM binding z-score,[15],0.755
same,PBM binding z-score,[16],1.49
same,PBM binding z-score,[17],0.536
same,PBM binding z-score,[18],-0.115
